Experimental data: PubChem BioAssay
The source made the active and inactive calls.

How the values were obtained:
[1] = system: Human papillomavirus type 1a protein E7 (residues 44-93); experiment: small molecules binding HPV E7 44-93 – biochemical, small-molecule microarray, residues 44-93, 635 nm fluorescence, primary screen (AID 1108); conditions: fluorescence 635 nm, higher = more signal;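 also: E7 fragment applied at 1 µg/mL in TBST for 1 h at 4 C; score combines spot fluorescence with its signal to noise ratio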
[2] = hepatitis C replication reporter changes, two-sided – Huh7 cells, luciferase reporter, HCV replication inhibitor project, primary screen (AID 1109); conditions: Huh7 HCV replicon luciferase reporter, 48 h; higher = more signal;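 also: huh7 hepatoma cells harbouring a luciferase neomycin HCV replicon reporter; luciferase luminescence as measure of HCV replicon replication; test concentration not given here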
[3] = molecular target: Left-right determination factor 2 (Homo sapiens) (UniProt O00292); experiment: small molecules binding LEFTY2 protein – biochemical, small-molecule microarray, 635 nm fluorescence scan, primary screen (AID 1110); conditions: higher = more signal
Sequence of Left-right determination factor 2 (Homo sapiens) (O00292 whole entry, looked up): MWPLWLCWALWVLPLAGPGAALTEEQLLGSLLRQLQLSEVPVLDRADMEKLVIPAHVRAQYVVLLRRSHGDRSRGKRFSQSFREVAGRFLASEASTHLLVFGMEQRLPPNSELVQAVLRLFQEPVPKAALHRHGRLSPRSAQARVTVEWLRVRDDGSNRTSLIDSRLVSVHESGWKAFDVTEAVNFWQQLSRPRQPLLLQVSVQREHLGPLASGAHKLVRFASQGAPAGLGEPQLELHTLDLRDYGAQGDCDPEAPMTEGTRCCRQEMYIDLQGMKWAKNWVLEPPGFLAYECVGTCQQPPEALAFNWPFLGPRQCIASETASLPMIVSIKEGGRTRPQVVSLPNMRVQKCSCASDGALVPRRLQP

[4] = molecular target: Calmodulin-1 (Homo sapiens) (UniProt P0DP23); experiment: small molecules binding calmodulin-1 with EGTA – biochemical, small-molecule microarray, Cy5-labelled CALM1, profiling panel (AID 1111); conditions: Cy5-CALM1 binding fluorescence, higher = more signal;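 also: labelled calmodulin applied in Tris saline Tween buffer holding calcium plus EGTA and DTT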
[5] = molecular target: Calmodulin-1 (Homo sapiens) (UniProt P0DP23); experiment: small molecules binding Ca-loaded calmodulin-1 – biochemical, small-molecule microarray, Cy5-labelled CALM1, plus calcium, artefact control for SMM control-protein annotation, profiling panel (AID 1112); conditions: Cy5-CALM1 binding fluorescence, higher = more signal;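 also: score merges spot fluorescence with signal to noise from triplicate slides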
[6] = probe aWnt5a binding to arrayed compounds – biochemical, biotinylated probe, 635/667 nm fluorescence, primary screen (AID 1113); conditions: small-molecule microarray, higher = more signal;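 also: score merges 667 nm fluorescence intensity with signal-to-noise per printed feature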
[7] = probe aShh binding to arrayed compounds – biochemical, biotinylated probe, 635/667 nm fluorescence, primary screen (AID 1114); conditions: small-molecule microarray, higher = more signal;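 also: probe is biotin-labelled aShh protein from a stem cell growth factor screen; measures binding of labelled protein to compounds printed on the slide; score merges feature fluorescence at 667 nm with signal-to-noise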
[8] = probe aNog binding to arrayed compounds – biochemical, biotinylated probe, 635/667 nm fluorescence, primary screen (AID 1115); conditions: small-molecule microarray, higher = more signal;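 also: probe is biotinylated aNog protein used at 0.15 µg/mL for 1 h at 4 C; z-score combines 667 nm fluorescence of each spot with its signal to noise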
[9] = molecular target: Torsin-1A-interacting protein 1 (Homo sapiens) (UniProt Q5JTV8); experiment: compound microarray binding of lysate hLAP1 – cell lysate, small-molecule microarray, COS7 lysate, 635/667 nm fluorescence, primary screen (AID 1116); conditions: 635 nm fluorescence, higher = more signal
Sequence of Torsin-1A-interacting protein 1 (Homo sapiens) (Q5JTV8 whole entry, looked up): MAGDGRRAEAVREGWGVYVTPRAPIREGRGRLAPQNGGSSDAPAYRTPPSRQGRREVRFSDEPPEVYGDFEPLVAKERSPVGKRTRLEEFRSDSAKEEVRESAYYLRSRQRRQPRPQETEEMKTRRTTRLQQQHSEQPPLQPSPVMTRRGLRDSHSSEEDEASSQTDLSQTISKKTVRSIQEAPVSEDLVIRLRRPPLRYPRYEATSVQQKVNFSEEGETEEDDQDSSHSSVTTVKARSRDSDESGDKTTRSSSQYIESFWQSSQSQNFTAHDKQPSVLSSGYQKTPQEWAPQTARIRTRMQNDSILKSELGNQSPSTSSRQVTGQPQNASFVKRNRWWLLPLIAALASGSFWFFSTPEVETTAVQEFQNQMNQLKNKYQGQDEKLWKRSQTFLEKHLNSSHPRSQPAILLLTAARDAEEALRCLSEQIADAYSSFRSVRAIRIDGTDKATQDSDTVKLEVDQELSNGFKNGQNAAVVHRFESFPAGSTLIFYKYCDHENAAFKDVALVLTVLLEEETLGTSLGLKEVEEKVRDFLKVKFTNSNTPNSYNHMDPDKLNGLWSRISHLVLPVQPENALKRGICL

[10] = molecular target: Alpha-bungarotoxin (Bungarus multicinctus) (UniProt P60615); experiment: compounds binding labelled alpha-BTX control protein – biochemical, small-molecule microarray, Alexa647 label, 635/667 nm fluorescence, artefact control for SMM control protein annotation, profiling panel (AID 1117); conditions: alpha-BTX-A647 binding fluorescence, higher = more signal
Sequence of Alpha-bungarotoxin (Bungarus multicinctus) (P60615 whole entry, looked up): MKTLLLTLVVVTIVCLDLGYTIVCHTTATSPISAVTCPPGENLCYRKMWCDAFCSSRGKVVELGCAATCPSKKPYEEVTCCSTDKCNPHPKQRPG

Albumin (Bos taurus) = Albumin (Bos taurus) (UniProt P02769); experiment: compounds binding labelled BSA control protein – biochemical, small-molecule microarray, Alexa647 label, 635/667 nm fluorescence, artefact control for SMM control protein annotation, profiling panel (AID 1118); conditions: BSA-A647 binding, fluorescence 635 nm, higher = more signal;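 also: score merges 667 nm emission intensity and signal-to-noise per printed compound spot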
Sequence of Albumin (Bos taurus) (P02769 whole entry, looked up): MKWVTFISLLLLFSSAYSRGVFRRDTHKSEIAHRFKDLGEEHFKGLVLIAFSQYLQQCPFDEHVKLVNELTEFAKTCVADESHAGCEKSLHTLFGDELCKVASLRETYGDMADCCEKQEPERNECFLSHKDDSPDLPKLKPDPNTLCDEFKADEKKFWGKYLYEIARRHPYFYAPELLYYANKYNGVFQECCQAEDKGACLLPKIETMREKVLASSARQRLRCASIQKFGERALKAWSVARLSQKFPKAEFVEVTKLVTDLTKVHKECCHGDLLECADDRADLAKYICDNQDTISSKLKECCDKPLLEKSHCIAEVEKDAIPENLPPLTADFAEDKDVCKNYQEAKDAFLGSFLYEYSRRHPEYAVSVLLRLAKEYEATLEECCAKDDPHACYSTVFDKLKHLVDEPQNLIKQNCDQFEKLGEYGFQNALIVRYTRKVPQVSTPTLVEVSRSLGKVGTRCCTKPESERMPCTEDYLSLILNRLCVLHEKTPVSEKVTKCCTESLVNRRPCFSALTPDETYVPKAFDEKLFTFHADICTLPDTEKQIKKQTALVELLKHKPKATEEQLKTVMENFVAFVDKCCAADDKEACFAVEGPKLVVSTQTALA

[11] = probe aXIP binding to arrayed compounds – biochemical, NeuroSMM set, 635/667 nm fluorescence, primary screen (AID 1119); conditions: small-molecule microarray, higher = more signal, called active from +8 up or from −8 down;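 also: probe is the protein aXip251-270 applied at 1 µg/mL to compound-printed slides; binding of probe to printed compounds measured as 667 nm fluorescence plus signal to noise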
[12] = probe aNOTCH3 binding on compound microarray – biochemical, small-molecule microarray, 635/667 nm fluorescence, primary screen (AID 1120); conditions: higher = more signal;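 also: probe is a biotin-tagged antibody raised against NOTCH3 rather than NOTCH3 protein; score merges spot fluorescence near 667 nm with spot signal to noise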
[13] = probe aNOTCH2 binding on compound microarray – biochemical, small-molecule microarray, 635/667 nm fluorescence, primary screen (AID 1121); conditions: higher = more signal;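 also: score merges feature fluorescence read at 667 nm with its signal to noise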
[14] = molecular target: Carbonic anhydrase 2 (Homo sapiens) (UniProt P00918); experiment: compounds binding carbonic anhydrase 2 – biochemical, small-molecule microarray, Alexa647-labelled CAII, profiling panel (AID 1122); conditions: CAII-A647 binding fluorescence, higher = more signal
[15] = COS7 lysate on small-molecule microarray, probe aHis, 635 nm (AID 1123); conditions: COS7 cell lysate, fluorescence, higher = more signal;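 also: z-score combines 667nm fluorescence intensity with signal-to-noise per printed compound spot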
[16] = probe aLAP1 signal on lysate-treated microarray – cell lysate, small-molecule microarray, COS7 lysate, primary screen (AID 1124); conditions: probe aLAP1, fluorescence, higher = more signal;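 also: lysate comes from COS7 cells expressing LAP1 and is applied at 0.3 µg/mL; score merges spot fluorescence near 667 nm with signal-to-noise over triplicate slides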
Sam68 (KHDRBS1) = experiment: compounds binding KHDRBS1 protein – biochemical, small-molecule microarray, 635 nm fluorescence, primary screen (AID 1125); conditions: higher = more signal;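 also: score merges 667 nm channel intensity with signal to noise over triplicate slides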
[17] = system: Chordin-like protein 2 (CHRDL2); experiment: compounds binding chordin-like 2 – biochemical, small-molecule microarray, 635 nm fluorescence, primary screen (AID 1126); conditions: fluorescence 635 nm, higher = more signal;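 also: printed compound slides probed with Chrdl2 protein at 4 µg/mL for 1 h at 4 C; score merges 667 nm emission intensity with signal to noise over three replicate slides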
[18] = molecular target: Concanavalin-A (Canavalia ensiformis) (UniProt P02866); experiment: compounds binding concanavalin A lectin – biochemical, small-molecule microarray, Alexa647 label, 635 nm, artefact control for SMM control protein annotation, primary screen (AID 1127); conditions: ConA-A647 binding fluorescence, higher = more signal;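 also: z combines 667 nm emission intensity with signal-to-noise across three replicate slides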
Sequence of Concanavalin-A (Canavalia ensiformis) (P02866 whole entry, looked up): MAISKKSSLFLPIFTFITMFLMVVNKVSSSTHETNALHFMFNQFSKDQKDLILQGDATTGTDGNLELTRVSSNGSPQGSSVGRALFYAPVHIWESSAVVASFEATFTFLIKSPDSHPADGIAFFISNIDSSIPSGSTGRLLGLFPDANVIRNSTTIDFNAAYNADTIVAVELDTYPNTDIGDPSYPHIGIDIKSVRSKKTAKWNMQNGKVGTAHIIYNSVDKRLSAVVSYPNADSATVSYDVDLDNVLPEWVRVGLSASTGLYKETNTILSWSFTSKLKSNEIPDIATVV

Structure (SMILES)	composite z-score [1]	z-score [2]	composite z-score [3]	composite z-score [4]	composite z-score [5]	composite z-score [6]	composite z-score [7]	composite z-score [8]	composite z-score [9]	composite z-score [10]	composite z-score (Albumin (Bos taurus))	composite Z-score [11]	composite z-score [12]	composite z-score [13]	composite z-score [14]	composite z-score [15]	composite z-score [16]	composite z-score (Sam68 (KHDRBS1))	composite z-score [17]	composite z-score [18]
CCC(CC)C(O)C1C=CC2C(=O)N(c3ccccc3)C(=O)C2N1Nc1ccc(C#N)cc1 (stereo not given)	1.46	0.106	0.0717	1.67	0.55	0.275	0.57	1.78	0.602	1.08	1.09	0.35 (inactive)	0.628	0.241	0.729	2.61	-0.266	1.3	0.158	1.23
Cc1ccc(S[C@]2(C(=O)NCC(C)C)CC(=O)N(Cc3ccccc3Cl)[C@@H]2c2ccc(CO)cc2)cc1	-0.411	-1.73	-1.46	-0.476	-0.115	-0.228	-0.181	-0.618	-1.08	0.86	-0.968	-0.12 (inactive)	-0.312	-0.162	0.738	0.678	-0.0092	-0.897	-0.796	-1.88
COCC(=C=CC[C@H](O)c1ccc(OCCO)cc1)C[C@H](O)c1cc(Cl)cc(Cl)c1O	1.35	-3.96	0.628	-0.281	-0.814	-0.0108	0.678	0.277	0.163	0.155	-0.679	-0.566 (inactive)	0.114	-0.122	0.718	-1.65	0.359	1.17	0.923	0.661
CO[C@H]1O[C@H](CO)[C@@H](OC(=O)Nc2ccc(Oc3ccccc3)cc2)[C@H](OC(=O)Nc2ccccc2)[C@H]1OC(=O)Nc1ccccc1	0.838	-2.88	0.62	1.26	-0.278	0.143	-0.0789	0.149	1.2	1.8	0.832	0.914 (inactive)	0.295	-0.0064	0.467	2.09	-0.0652	1.3	-0.0078	1.16
O=C1N(CCS(=O)(=O)c2ccccc2)c2ccccc2C[C@@]12COC(c1ccc(OCCCO)cc1)=N2	1.09	-1.49	0.428	0.417	0.445	0.152	0.0124	0.69	0.99	-0.103	-0.746	-0.279 (inactive)	0.364	0.314	0.636	2.4	0.266	1.3	0.866	1.15
COc1ccc([Si](C)(C)[C@H]2[C@H](CCn3cc(CCO)nn3)O[C@@]3(C(=O)N(Cc4ccc(N5CCOC5=O)cc4)c4ccccc43)[C@@H]2C)cc1	0.469	-4.2	-0.129	0.122	0.0117	-0.124	0.0469	0.0581	1.03	1.27	0.535	0.533 (inactive)	-0.0126	-0.112	0.458	1.94	0.622	1.23	0.21	0.702
